High-throughput results: PubChem, National Center for Advancing Translational Sciences (NCATS)
A selection: hits, their analogues and other compounds. The true share with any hit is near 10%.
PLK1 PBD inh: blocks phosphopeptide binding to human PLK1 polo-box domain; P53350; Plk1 PBD binding of FITC phosphopeptide, fluorescence polarization; Potency, µM, for inactives: max response, negative = inhibition, most hits filed as inhibitors; actives 2.8% (n = 360,000); AID 720504; note: potency is the fitted concentration of half-maximal effect; series mostly up to about 57 µM; nearly all actives have a fitted effect of over 65% in size
Target sequence (P53350 whole entry, looked up, the tested form may be a part): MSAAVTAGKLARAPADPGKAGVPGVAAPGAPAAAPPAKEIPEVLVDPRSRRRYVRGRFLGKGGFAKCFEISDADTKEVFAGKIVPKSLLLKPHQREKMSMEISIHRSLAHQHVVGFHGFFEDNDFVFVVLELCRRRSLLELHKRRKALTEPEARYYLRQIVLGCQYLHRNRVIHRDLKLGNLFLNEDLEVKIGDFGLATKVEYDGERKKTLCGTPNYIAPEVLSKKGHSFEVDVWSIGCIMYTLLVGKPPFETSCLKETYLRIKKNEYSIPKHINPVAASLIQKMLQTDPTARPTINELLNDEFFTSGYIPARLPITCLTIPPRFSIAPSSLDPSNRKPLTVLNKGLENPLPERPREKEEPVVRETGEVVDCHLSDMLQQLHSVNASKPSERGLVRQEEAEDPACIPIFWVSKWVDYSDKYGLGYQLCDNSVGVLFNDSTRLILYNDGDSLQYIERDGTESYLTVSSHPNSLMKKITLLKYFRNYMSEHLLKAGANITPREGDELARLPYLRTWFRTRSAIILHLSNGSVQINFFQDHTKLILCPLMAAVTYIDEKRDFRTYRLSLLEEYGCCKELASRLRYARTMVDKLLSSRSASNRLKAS
VDR inh: blocks the human vitamin D receptor; VDR-SRC2-3 peptide fluorescence polarization, 2 h; Potency, µM, for the others: max response, negative = inhibition, actives largely listed as inhibitors; actives 0.93% (n = 400,000); AID 504847; note: potency is the fitted concentration of half-maximal effect
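Two reagent solutions held at 4 deg C in the dark were dispensed, compounds pinned at 23 nl, and the mixture incubated 2 h at room temperature. Read-out: fluorescence polarization of VDR–SRC2-3 peptide binding.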
Sfp inh: Sfp phosphopantetheinyl transferase inhibition; Biochemical Sfp PPTase activity, qHTS; Potency, µM, inactives show largest response in the series, negative = inhibition, actives largely listed as inhibitors; actives 3.5% (n = 310,000);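 note: the enzyme is Sfp with the accession as filed and its product quenches rhodamine fluorescence; potency is the fitted concentration of half-maximal effect; 0% = enzyme reaction without inhibitor and -100% = no enzyme wells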
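Fluorescence-quenching assay: 15 nM Sfp-PPTase preincubated 15 min at room temperature with compound, then 5 uM rhodamine-CoA and 12.5 uM BHQ-2-labelled YbbR peptide added. Fluorescence (ex 525/em 598 nm) read at start and after 30 min; difference gives rate.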
G9a block: inhibitors of human histone lysine methyltransferase G9a; Q96KQ7; G9a H3K9 monomethylation, AlphaScreen, 2 h; Potency, µM (series often up to 102 µM), without a hit: at the highest dose activity, negative = inhibition, actives largely listed as inhibitors; actives 8.8% (n = 350,000); note: potency is the fitted concentration of half-maximal effect; nearly all actives have a fitted effect of over 75% in size
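AlphaScreen detection with an anti-monomethyl H3K9 antibody quantified product after a 2 h room-temperature reaction containing 500 nM biotinylated H3K9 peptide, 20 µM SAM and 20 nM enzyme, which had been preincubated 15 min with compound.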
MmCpn inh: blocks the Methanococcus maripaludis chaperonin Mm-Cpn; purified Mm-Cpn ATPase, ADP Transcreener TR-FRET; Potency, µM (doses to about 76.9 µM), without a hit: at the top dose activity, negative = inhibition, hits mostly inhibitors; actives 0.031% (n = 330,000); note: potency is the fitted concentration of half-maximal effect; nearly all actives have a fitted effect of over 80% in size
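TR-FRET (320 nm excitation; 590 and 665 nm emission) reports ADP made from 10 uM ATP by 25 nM enzyme; compounds were preincubated 10 min, reaction run 30 min, both at 37°C.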
CCT chaperon mod: cytosolic chaperonin activity modulation; purified chaperonin ATPase assay, HTRF ADP detection, 30 min; activity change, % (test concentration not listed), hits read low; actives 0.3% (n = 360,000); in the data active = activity change below about -30%
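First, chaperonin was dispensed at 40 nM or 20 nM final depending on batch activity. Next, compounds were pinned at 76 uM and ATP added at 10 uM. After 30 min at 37 °C, ADP detection reagents ran 30 min at ambient temperature.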
An asterisk follows results filed as active; [ ] = remark or other dose. Unless noted, calls come from the whole dose curve; as a rule, active = well fitted curve in the direction sought with a large enough effect; inconclusive = small, poorly fitted or top-dose-only effect, or another doubt; inactive = no such curve, though single readings can be large; an effect the other way counts as inactive or inconclusive. Unless noted, % is set by controls: 0 for no effect and ±100 for the full control effect.

How did O=C(COc1cccc(C(F)(F)F)c1)N1CCN(c2ccccc2O)CC1 do in these assays?
PLK1 PBD inh: -7%; VDR inh: 19%; Sfp inh: 18%; G9a block: -82%[59 µM]; MmCpn inh: -7%; CCT chaperon mod: 0

How did CCC(C(=O)OCC(=O)NC(=O)NC(C)(C)C)c1ccccc1 (stereo not drawn) do in these assays?
PLK1 PBD inh: 27µM*; VDR inh: -21%; Sfp inh: 8%; G9a block: -3%; MmCpn inh: 0%; CCT chaperon mod: 1

How did COc1ccc(OC)c(NC(=O)Cn2c(CCC(=O)O)ccc2-c2cccs2)c1 do in these assays?
PLK1 PBD inh: -3%; VDR inh: -18%; Sfp inh: -28%; G9a block: inconclusive; CCT chaperon mod: -1

How did Cc1ccc(C)c(NC(=O)CN(C)C(=O)C2CCCC2)c1 do in these assays?
PLK1 PBD inh: -12%; VDR inh: 10%; G9a block: inconclusive; MmCpn inh: 0%; CCT chaperon mod: 4

What do the screens show for `NC1=NC(=O)C2(COC(c3cccnc3)OC2)S1` (stereo not drawn)?
PLK1 PBD inh: 34µM*; VDR inh: inconclusive; Sfp inh: 22%; G9a block: 3%; MmCpn inh: 1%; CCT chaperon mod: -2

What do the screens show for `O=C(O)CCc1ccc(-c2ccccc2)n1Cc1ccco1`?
PLK1 PBD inh: -22%; VDR inh: -11%; Sfp inh: 35µM*; G9a block: 32µM*; MmCpn inh: 1%; CCT chaperon mod: -1

How did COc1ccccc1-n1c(C)cc(/C=C2\C(=N)N3N=C(CC(=O)N4CCOCC4)SC3=NC2=O)c1C do in these assays?
PLK1 PBD inh: -5%; VDR inh: -22%; Sfp inh: 12%; G9a block: -15%; MmCpn inh: -3%; CCT chaperon mod: 0

Results for O=C(Nc1ccccn1)c1cccs1 ?
PLK1 PBD inh: 3.4µM*; VDR inh: -12%; Sfp inh: -3%; G9a block: -3%[59 µM]; CCT chaperon mod: 3

Results for N#CC1=C(N)NC(SCC(=O)c2ccccc2)=C(C#N)C12CCCC2 ?
PLK1 PBD inh: -30%; VDR inh: 0%; Sfp inh: inconclusive; G9a block: 50µM*; MmCpn inh: -2%; CCT chaperon mod: 1

What do the screens show for `Cc1ccc(S(=O)(=O)CCC(=O)Oc2ccc(-c3nnco3)cc2)cc1`?
PLK1 PBD inh: -18%; VDR inh: 7%; G9a block: 20µM*; MmCpn inh: 2%; CCT chaperon mod: -1

How did O=C(CCn1c(=O)c2cccn2c2cccnc21)NCc1ccccc1Br do in these assays?
VDR inh: 17%; G9a block: -3%[59 µM]

How did Cc1cccc(CC(=O)N2CC(=O)Nc3ccc(Br)cc3C2c2ccc(F)cc2)c1 (stereo not drawn) do in these assays?
VDR inh: -3%; G9a block: inconclusive

What do the screens show for `Cc1onc(-c2c(F)cccc2Cl)c1C(=O)Nc1ccccc1N1CCOCC1`?
PLK1 PBD inh: inconclusive; VDR inh: -19%; Sfp inh: 3%; G9a block: inconclusive; MmCpn inh: 0%; CCT chaperon mod: 1

Results for O=C(Nc1ccccc1N1CCCC1)C1CCN(C(=O)c2ccc(Cl)cc2)CC1 ?
PLK1 PBD inh: -5%; VDR inh: -2%; G9a block: 50µM*; MmCpn inh: 3%; CCT chaperon mod: 1

How did COC(=O)[C@H](Cc1ccccc1)NC(=O)c1cc(COc2c(F)cccc2F)on1 do in these assays?
PLK1 PBD inh: 30µM*; VDR inh: -29%; Sfp inh: 12%; G9a block: 50%; MmCpn inh: 1%; CCT chaperon mod: -2

Results for CCOC(=O)/C(C#N)=C1\CCCN1CC(N)=S ?
PLK1 PBD inh: 21µM*; VDR inh: inconclusive; Sfp inh: 35µM*; G9a block: 18µM*; MmCpn inh: 0%; CCT chaperon mod: -2

What do the screens show for `CCOC(=S)SCC(=O)N1CCc2cc(OC)c(OC)cc2C1C1C(=O)CC(C)(C)CC1=O` (stereo not drawn)?
PLK1 PBD inh: 4%; VDR inh: -3%; Sfp inh: -17%; G9a block: 45µM*; MmCpn inh: -2%; CCT chaperon mod: -3

How did O=C(c1ccncc1)N1CCC[C@@]2(CCN(c3ccccc3)C2)C1 do in these assays?
VDR inh: inconclusive; Sfp inh: 6%; G9a block: -18%[12.7 µM]

What do the screens show for `COc1cccc(CN2CC(C(=O)N(C)Cc3nc(C)cs3)CCC2=O)c1` (stereo not drawn)?
PLK1 PBD inh: -1%; VDR inh: -1%; Sfp inh: 13%; G9a block: 9%[12.7 µM]; MmCpn inh: 1%; CCT chaperon mod: -31*

What do the screens show for `CN(Cc1ccccc1)S(=O)(=O)c1ccc(NC(=O)c2cc(=O)c3ccccc3o2)cc1`?
VDR inh: -6%; G9a block: 2%[59 µM]

Results for CCCCN(CC)c1nc(-c2ccncc2)nc2ccccc12 ?
PLK1 PBD inh: 2%; VDR inh: -1%; Sfp inh: inconclusive; G9a block: 3.5µM*; MmCpn inh: -1%; CCT chaperon mod: 2

Results for CCOC(=O)c1ccccc1NC(=O)CSc1nc2cn(CC)nc2c(=O)n1Cc1ccc(Cl)cc1 ?
VDR inh: -17%; G9a block: inconclusive

Results for COc1ccc(OC)c(NC(=O)CSc2nnc(C3CCCCC3)n2-c2ccccc2)c1 ?
PLK1 PBD inh: 27µM*; VDR inh: -14%; Sfp inh: 3%; G9a block: -16%[59 µM]; MmCpn inh: -1%; CCT chaperon mod: -2

How did COc1ccc(-c2cnnn2-c2ccc(NC(=O)/C=C/c3ccc(OC)c(OC)c3)cc2)cc1 do in these assays?
PLK1 PBD inh: -20%; VDR inh: 1%; Sfp inh: -8%; G9a block: 50µM*; MmCpn inh: inconclusive; CCT chaperon mod: 0

How did Cc1ccc(CN(C)CC(=O)NC(C)c2ccccc2)cc1 (stereo not drawn) do in these assays?
PLK1 PBD inh: 0%; VDR inh: 8%; Sfp inh: -5%; G9a block: 31%; MmCpn inh: 1%; CCT chaperon mod: 1

What do the screens show for `COC(=O)c1cc(CC(=O)c2ccc(O)cc2O)c(C)o1`?
PLK1 PBD inh: -1%; VDR inh: -1%; Sfp inh: 10%; G9a block: 95%[59 µM]; MmCpn inh: 0%; CCT chaperon mod: -2

Results for COc1ccc(-c2nc(O)c3cnccn23)cc1 ?
PLK1 PBD inh: -11%; VDR inh: -17%; Sfp inh: -1%; G9a block: inconclusive; MmCpn inh: -1%; CCT chaperon mod: -5

How did Cc1cc(Cl)c(OCCCCN2CCOCC2)c(Br)c1 do in these assays?
PLK1 PBD inh: -16%; VDR inh: -17%; Sfp inh: -37%; G9a block: inconclusive; MmCpn inh: 2%; CCT chaperon mod: -1
